Here are results for three compounds from PubChem BioAssay (EPA / NIEHS).

Experiment [1] is described as follows: ATG_GLI_CIS: Attagene CIS-FACTORIAL HepG2 Assay for human Zinc Finger Protein GLI1 (AID 2282945). The following applies: HepG2, Attagene cis-factorial reporter mRNA, GLI element; actives raise or lower the signal. The gist of the method:
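Bidirectional curve fits relative to DMSO, using reporter mRNA levels from RT-PCR plus capillary electrophoresis. Cells were HepG2 transiently carrying cis-regulated reporter constructs, harvested 24 h after dosing.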

Experiment [2] has as its target Bile acid receptor (Homo sapiens) (UniProt Q96RI1). The experiment in a line: ATG_IR1_CIS: Attagene CIS-FACTORIAL HepG2 Assay for human Nuclear Receptor Subfamily 1 Group H Member 4 (NR1H4), IR1 submotif (AID 2282946). The following applies: IR1 reporter transcription, actives raise or lower the signal. The procedure, abridged: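 Cells (human HepG2) carry transiently transfected cis-promoter reporter transcription units. Compounds are incubated 24 h, total RNA is reverse-transcribed and amplified, and labelled fragments are resolved by capillary electrophoresis. Curves use DMSO as baseline.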

The nature of experiment [3]: ATG_GRE_CIS: Attagene CIS-FACTORIAL HepG2 Assay for human Glucocorticoid Response Elements (GRE) (AID 2282947). The following applies: HepG2 GRE cis-reporter, Attagene multiplex mRNA; actives raise or lower the signal. The procedure, abridged: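 Transient MRTU transfection of human HepG2 liver cells; cis-regulated reporters report endogenous factors. 24 h dosing → RNA isolation → RT-PCR → 6-FAM primer extension → HpaI cut → CE fragment analysis. Bidirectional fit, DMSO negative control.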

Experiment [4] is described as follows: ATG_ISRE_CIS: Attagene CIS-FACTORIAL HepG2 Assay for human Interferon Regulatory Factor 1 (IRF1) binding to an Interferon-Stimulated Response Element (ISRE) (AID 2282948). The following applies: HepG2 ISRE cis-reporter (Attagene), mRNA transcription readout; actives raise or lower the signal. The gist of the method: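 Quantitation relies on labelled RT-PCR fragments separated by capillary electrophoresis. Human HepG2 cells bearing cis-promoter reporter constructs were treated 24 h; DMSO served as baseline for bidirectional fitting.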

Experiment [5] is described as follows: ATG_M_32_CIS: Attagene CIS-FACTORIAL HepG2 Assay for M32 Transcription Factor (Internal Marker) (AID 2282949).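 Also: background control marker of the multiplexed CIS panel rather than a real target.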 The following applies: HepG2 Attagene cis-factorial M32 reporter, mRNA; actives raise or lower the signal. The procedure, abridged: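 Fluorescent capillary electrophoresis peaks of HpaI-digested, FAM-labelled RT-PCR reporter products give the signal. Source: transiently transfected human liver HepG2 cells, 24 h after chemical dosing; bidirectional fitting against DMSO.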

The nature of experiment [6]: ATG_M_06_CIS: Attagene CIS-FACTORIAL HepG2 Assay for M06 Transcription Factor (Internal Marker) (AID 2282950). The following applies: HepG2 Attagene CIS-FACTORIAL M06 internal marker reporter; actives raise or lower the signal. The procedure, abridged: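 Serves as a background control readout. Transfected HepG2 exposed to compounds for 24 h, then reporter transcripts quantified by fluorescent RT-PCR and capillary electrophoresis. Both directions fitted against DMSO baseline.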

The target of experiment [7] is Hypoxia-inducible factor 1-alpha (Homo sapiens) (UniProt Q16665). The experiment in a line: ATG_HIF1a_CIS: Attagene CIS-FACTORIAL HepG2 Assay for human Hypoxia Inducible Factor 1 (HIF1A) (AID 2282951). Conditions: HepG2 Attagene cis-factorial HIF1a reporter transcription; actives raise or lower the signal. The procedure, abridged:
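Endogenous-TF cis reporter readout, human HepG2 cells, 24 h incubation; mRNA detected via RT-PCR and capillary electrophoresis fluorescence; DMSO-normalised bidirectional fitting.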

Experiment [8] has as its target Hepatocyte nuclear factor 6 (Homo sapiens) (UniProt Q9UBC0). As to the kind of experiment: ATG_HNF6_CIS: Attagene CIS-FACTORIAL HepG2 Assay for human Hepatocyte Nuclear Factor 6 (HNF6) (AID 2282952). Conditions: HepG2 Attagene cis-factorial HNF6 reporter transcription; actives raise or lower the signal. The gist of the method:
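Reporter mRNA induction or loss in HepG2 after 24 h exposure; transient cis-MRTU transfection; fragments quantified by capillary electrophoresis; bidirectional analysis, DMSO as negative control.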

For experiment [9], the target named is Heat shock factor protein 1 (Homo sapiens) (UniProt Q00613). As to the kind of experiment: ATG_HSE_CIS: Attagene CIS-FACTORIAL HepG2 Assay for human Heat Shock Transcription Factor 1 (HSE) (AID 2282953). The following applies: HepG2 HSE cis-reporter, Attagene RNA transcription; actives raise or lower the signal. The procedure, abridged: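 Endogenous transcription factor activity in transiently transfected HepG2, read as reporter mRNA by RT-PCR with fluorescent capillary electrophoresis after 24 h. Gain or loss of signal fitted versus DMSO baseline.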
Heat shock factor protein 1 (Homo sapiens), sequence (Q00613 whole entry, looked up): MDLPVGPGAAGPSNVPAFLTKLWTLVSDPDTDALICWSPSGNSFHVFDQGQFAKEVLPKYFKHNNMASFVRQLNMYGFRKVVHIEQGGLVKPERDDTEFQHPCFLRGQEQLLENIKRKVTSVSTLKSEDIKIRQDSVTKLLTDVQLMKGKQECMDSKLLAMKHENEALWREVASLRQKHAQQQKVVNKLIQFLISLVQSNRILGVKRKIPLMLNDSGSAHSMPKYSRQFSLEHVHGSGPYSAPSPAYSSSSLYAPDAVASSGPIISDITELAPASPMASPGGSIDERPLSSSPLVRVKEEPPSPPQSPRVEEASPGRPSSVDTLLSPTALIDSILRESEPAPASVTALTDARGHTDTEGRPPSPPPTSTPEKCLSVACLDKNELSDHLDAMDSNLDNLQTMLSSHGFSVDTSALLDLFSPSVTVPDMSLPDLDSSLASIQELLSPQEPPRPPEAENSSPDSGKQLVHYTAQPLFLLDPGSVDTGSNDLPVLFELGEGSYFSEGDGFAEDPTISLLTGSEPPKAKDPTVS

A short description of experiment [10]: ATG_MRE_CIS: Attagene CIS-FACTORIAL HepG2 Assay for human Metal Responsive Element (MRE) (AID 2282954). The following applies: HepG2 MRE cis-reporter transcription, Attagene multiplex; actives raise or lower the signal. The procedure, abridged: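 Transient MRTU transfection of HepG2 (FuGene 6); 24 h dosing; total RNA → oligo(dT) RT, PCR, 6-FAM primer extension, HpaI cut, CE. Bidirectional fit vs DMSO.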

The nature of experiment [11]: ATG_PBREM_CIS: Attagene CIS-FACTORIAL HepG2 Assay for human Phenobarbital-responsive Enhancer Module (PBREM) (AID 2282955). The following applies: HepG2 PBREM cis-reporter, Attagene multiplexed transcription; actives raise or lower the signal. The gist of the method:
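Readout: reporter mRNA, fluorescent RT-PCR fragments separated by capillary electrophoresis. System: HepG2 transiently transfected with cis-regulated reporter units. Exposure: 24 h. Analysis: bidirectional, DMSO baseline.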

Experiment [12] deals with Paired box protein Pax-6 (Homo sapiens) (UniProt P26367). The experiment in a line: ATG_Pax6_CIS: Attagene CIS-FACTORIAL HepG2 Assay for human Paired Box 6 (PAX6) (AID 2282956). The following applies: HepG2 CIS-FACTORIAL PAX6 reporter transcription, RNA readout; actives raise or lower the signal. The gist of the method: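 After twenty-four hours of chemical exposure, transfected HepG2 cells are harvested for RNA. Cis-promoter reporter transcripts are amplified, fluorescently labelled and sized by capillary electrophoresis, with gain and loss of signal scored against DMSO.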
Paired box protein Pax-6 (Homo sapiens), sequence (P26367 whole entry, looked up): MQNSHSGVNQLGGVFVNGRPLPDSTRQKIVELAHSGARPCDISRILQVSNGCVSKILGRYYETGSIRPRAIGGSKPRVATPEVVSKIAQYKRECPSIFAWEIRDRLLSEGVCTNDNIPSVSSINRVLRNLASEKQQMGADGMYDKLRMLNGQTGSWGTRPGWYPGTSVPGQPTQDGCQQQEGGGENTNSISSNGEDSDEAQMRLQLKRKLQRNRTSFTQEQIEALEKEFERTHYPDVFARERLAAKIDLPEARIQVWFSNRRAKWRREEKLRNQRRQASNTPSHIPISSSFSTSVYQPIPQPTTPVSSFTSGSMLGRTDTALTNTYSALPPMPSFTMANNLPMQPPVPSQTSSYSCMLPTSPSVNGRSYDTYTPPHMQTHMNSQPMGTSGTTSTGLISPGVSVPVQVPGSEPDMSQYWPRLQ

The nature of experiment [13]: ATG_PXRE_CIS: Attagene CIS-FACTORIAL HepG2 Assay for human Pregnane X Receptor Element (PXRE) (AID 2282957). Conditions: HepG2 Attagene CIS-FACTORIAL PXRE reporter, mRNA; actives raise or lower the signal. The procedure, abridged: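 Transiently transfected HepG2 cells were dosed and incubated for 24 h. RNA was then isolated, DNase-treated, reverse-transcribed and reporter sequences amplified. Labeled, HpaI-digested fragments were quantified by capillary electrophoresis against DMSO.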

The nature of experiment [14]: ATG_PPRE_CIS: Attagene CIS-FACTORIAL HepG2 Assay for human Peroxisome Proliferator-activated Response Element (PPRE) (AID 2282958). Conditions: HepG2 PPRE cis-element reporter, Attagene transcription factor profiling; actives raise or lower the signal. The gist of the method:
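After human HepG2 hepatoma cells were transiently transfected with cis-promoter reporter constructs, they were exposed to test chemicals for 24 hours. Reporter RNA was then reverse-transcribed, PCR-amplified, FAM-labeled, HpaI-digested and quantified by capillary electrophoresis.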

A short description of experiment [15]: ATG_RORE_CIS: Attagene CIS-FACTORIAL HepG2 Assay for human RAR-related Orphan Receptor Element (RORE) (AID 2282959). The following applies: HepG2 Attagene cis-factorial RORE reporter, mRNA; actives raise or lower the signal. The gist of the method: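 Measured here: transcript induction of a cis-regulated reporter in HepG2 cells transiently transfected via FuGene 6. After 24 h, RNA was processed by RT-PCR and fluorescent capillary electrophoresis; DMSO defined baseline activity.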

Experiment [16] can be described thus: ATG_Sox_CIS: Attagene CIS-FACTORIAL HepG2 Assay for human SRY-box transcription factor (SOX) (AID 2282960). Conditions: HepG2 Attagene cis-factorial SOX reporter, mRNA; actives raise or lower the signal. The gist of the method:
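Using transiently transfected HepG2 cells, reporter transcription driven by cis elements was assessed 24 h after dosing. Signal was fluorescence of capillary-separated RT-PCR products, with DMSO defining baseline activity.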

The target of experiment [17] is Transcription factor Sp1 (Homo sapiens) (UniProt P08047). The experiment in a line: ATG_Sp1_CIS: Attagene CIS-FACTORIAL HepG2 Assay for human Specificity Protein 1 (Sp1) (AID 2282961). Conditions: HepG2 Sp1 cis-reporter transcription, actives raise or lower the signal. The procedure, abridged: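 After transient transfection of HepG2 cells with cis-promoter reporter units and 24 h chemical treatment, reporter transcripts were quantified by RT-PCR and capillary electrophoresis fluorescence. Gain- and loss-of-signal fitted against DMSO.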
Transcription factor Sp1 (Homo sapiens), sequence (P08047 whole entry, looked up): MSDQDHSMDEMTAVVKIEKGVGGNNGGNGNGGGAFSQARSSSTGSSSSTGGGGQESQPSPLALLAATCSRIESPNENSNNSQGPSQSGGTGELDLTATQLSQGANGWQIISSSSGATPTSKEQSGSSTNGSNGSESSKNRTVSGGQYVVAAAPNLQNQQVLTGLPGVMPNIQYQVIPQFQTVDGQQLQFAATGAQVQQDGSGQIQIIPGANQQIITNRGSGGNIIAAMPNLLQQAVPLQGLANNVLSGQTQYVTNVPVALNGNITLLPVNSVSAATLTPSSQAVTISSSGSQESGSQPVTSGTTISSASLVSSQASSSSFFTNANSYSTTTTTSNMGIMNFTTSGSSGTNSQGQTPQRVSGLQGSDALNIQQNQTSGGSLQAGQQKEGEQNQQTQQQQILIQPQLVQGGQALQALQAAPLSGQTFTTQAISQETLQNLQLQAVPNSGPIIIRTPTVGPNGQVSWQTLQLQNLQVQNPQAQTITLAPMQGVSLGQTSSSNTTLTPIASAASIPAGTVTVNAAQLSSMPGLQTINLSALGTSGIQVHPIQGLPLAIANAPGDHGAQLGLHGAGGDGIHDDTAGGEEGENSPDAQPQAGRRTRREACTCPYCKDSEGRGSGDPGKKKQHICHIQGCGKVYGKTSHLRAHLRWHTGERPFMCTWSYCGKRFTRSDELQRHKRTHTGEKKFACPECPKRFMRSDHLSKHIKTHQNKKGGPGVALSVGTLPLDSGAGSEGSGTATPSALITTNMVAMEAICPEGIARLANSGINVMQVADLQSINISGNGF

Experiment [18] in a line: ATG_SREBP_CIS: Attagene CIS-FACTORIAL HepG2 Assay for human Sterol Regulatory Element Binding (SREBP) (AID 2282962). The following applies: HepG2 Attagene cis-factorial SREBP reporter, mRNA; actives raise or lower the signal. The gist of the method: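 Twenty-four hours after chemical dosing of transfected HepG2 cultures, reporter RNA was converted to cDNA, amplified, end-labelled with 6-FAM and resolved by capillary electrophoresis. Responses were fitted relative to DMSO.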

The target in experiment [19] is Signal transducer and activator of transcription 3 (Homo sapiens) (UniProt P40763). As to the kind of experiment: ATG_STAT3_CIS: Attagene CIS-FACTORIAL HepG2 Assay for human Signal Transducer and Activator of Transcription 3 (STAT3) (AID 2282963). The following applies: HepG2, Attagene cis-factorial STAT3 reporter transcription; actives raise or lower the signal. The gist of the method: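 Endogenous STAT3-responsive cis-element activity was read in transiently transfected HepG2 cells after 24 h treatment. Reporter transcripts were quantified via RT-PCR and capillary electrophoresis, with DMSO as negative control and bidirectional curve fitting.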
Signal transducer and activator of transcription 3 (Homo sapiens), sequence (P40763 whole entry, looked up): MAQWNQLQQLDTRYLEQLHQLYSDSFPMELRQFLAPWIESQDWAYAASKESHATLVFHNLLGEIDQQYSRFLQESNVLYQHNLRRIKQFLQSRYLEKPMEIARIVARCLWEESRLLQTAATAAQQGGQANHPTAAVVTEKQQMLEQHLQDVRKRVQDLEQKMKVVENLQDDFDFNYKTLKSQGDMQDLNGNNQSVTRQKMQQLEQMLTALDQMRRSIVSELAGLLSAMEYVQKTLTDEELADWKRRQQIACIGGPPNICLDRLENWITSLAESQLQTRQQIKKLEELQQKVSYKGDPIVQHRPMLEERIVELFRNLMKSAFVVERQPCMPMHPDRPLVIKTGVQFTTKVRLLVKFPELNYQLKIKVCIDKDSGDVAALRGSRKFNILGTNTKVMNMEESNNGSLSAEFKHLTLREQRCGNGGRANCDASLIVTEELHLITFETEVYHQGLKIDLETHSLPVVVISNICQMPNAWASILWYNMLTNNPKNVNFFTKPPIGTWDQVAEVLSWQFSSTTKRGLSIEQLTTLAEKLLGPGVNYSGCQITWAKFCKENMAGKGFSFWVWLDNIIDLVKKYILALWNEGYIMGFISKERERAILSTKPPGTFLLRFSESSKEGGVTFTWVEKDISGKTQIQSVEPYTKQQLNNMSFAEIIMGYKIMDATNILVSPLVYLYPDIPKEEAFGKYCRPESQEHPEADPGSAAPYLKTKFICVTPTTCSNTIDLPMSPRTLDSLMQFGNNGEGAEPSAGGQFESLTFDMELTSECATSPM

Experiment [20] in a line: ATG_TA_CIS: Attagene CIS-FACTORIAL HepG2 Assay for human TA Basal Promoter (AID 2282964). The following applies: HepG2 Attagene CIS-factorial TA basal promoter reporter; actives raise or lower the signal. The gist of the method:
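Background-control readout: TA basal promoter reporter mRNA, fitted in both directions relative to DMSO. Measured by RT-PCR and capillary electrophoresis 24 hours after treating HepG2 human liver cells transiently carrying multiplexed cis-regulated reporter constructs.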

Where “and” joins values, the source holds several entries; their conditions need not be identical. Equal entries are not always repeated. Where a structure was tested more than once in an assay, its records may differ in their call. Calls of active or inactive are those of the source. The calls were made as follows: active = hit-call score of the fitted dose curve at least 0.9, where 1 is the maximum; inactive = score below 0.9.

Hepatocyte nuclear factor 6 (Homo sapiens), sequence (Q9UBC0 whole entry, looked up, the tested form may be a part): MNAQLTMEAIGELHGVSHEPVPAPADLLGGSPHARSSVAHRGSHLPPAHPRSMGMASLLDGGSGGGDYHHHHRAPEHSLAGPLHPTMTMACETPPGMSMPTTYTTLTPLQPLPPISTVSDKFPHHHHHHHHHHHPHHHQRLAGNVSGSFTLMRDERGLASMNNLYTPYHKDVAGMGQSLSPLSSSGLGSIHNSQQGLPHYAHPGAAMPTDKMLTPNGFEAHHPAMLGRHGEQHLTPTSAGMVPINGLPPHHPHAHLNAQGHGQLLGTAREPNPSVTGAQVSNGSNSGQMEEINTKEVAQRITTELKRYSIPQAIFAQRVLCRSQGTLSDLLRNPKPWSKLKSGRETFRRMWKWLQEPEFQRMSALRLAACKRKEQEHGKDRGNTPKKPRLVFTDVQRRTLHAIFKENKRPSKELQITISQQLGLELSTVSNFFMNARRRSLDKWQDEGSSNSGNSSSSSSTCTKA
Bile acid receptor (Homo sapiens), sequence (Q96RI1 whole entry, looked up, the tested form may be a part): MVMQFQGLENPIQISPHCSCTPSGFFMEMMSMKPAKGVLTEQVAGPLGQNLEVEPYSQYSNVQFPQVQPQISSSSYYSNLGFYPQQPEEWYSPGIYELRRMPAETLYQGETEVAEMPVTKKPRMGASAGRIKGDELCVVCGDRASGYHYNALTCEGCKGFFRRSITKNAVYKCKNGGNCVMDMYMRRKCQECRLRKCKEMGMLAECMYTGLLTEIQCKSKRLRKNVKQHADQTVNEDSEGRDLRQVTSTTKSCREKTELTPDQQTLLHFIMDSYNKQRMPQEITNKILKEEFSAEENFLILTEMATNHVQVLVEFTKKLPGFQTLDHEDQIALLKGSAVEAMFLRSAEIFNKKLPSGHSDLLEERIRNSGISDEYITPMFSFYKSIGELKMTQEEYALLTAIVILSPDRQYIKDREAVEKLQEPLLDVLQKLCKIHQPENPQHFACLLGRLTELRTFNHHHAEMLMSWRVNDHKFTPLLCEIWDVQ
Hypoxia-inducible factor 1-alpha (Homo sapiens), sequence (Q16665 whole entry, looked up): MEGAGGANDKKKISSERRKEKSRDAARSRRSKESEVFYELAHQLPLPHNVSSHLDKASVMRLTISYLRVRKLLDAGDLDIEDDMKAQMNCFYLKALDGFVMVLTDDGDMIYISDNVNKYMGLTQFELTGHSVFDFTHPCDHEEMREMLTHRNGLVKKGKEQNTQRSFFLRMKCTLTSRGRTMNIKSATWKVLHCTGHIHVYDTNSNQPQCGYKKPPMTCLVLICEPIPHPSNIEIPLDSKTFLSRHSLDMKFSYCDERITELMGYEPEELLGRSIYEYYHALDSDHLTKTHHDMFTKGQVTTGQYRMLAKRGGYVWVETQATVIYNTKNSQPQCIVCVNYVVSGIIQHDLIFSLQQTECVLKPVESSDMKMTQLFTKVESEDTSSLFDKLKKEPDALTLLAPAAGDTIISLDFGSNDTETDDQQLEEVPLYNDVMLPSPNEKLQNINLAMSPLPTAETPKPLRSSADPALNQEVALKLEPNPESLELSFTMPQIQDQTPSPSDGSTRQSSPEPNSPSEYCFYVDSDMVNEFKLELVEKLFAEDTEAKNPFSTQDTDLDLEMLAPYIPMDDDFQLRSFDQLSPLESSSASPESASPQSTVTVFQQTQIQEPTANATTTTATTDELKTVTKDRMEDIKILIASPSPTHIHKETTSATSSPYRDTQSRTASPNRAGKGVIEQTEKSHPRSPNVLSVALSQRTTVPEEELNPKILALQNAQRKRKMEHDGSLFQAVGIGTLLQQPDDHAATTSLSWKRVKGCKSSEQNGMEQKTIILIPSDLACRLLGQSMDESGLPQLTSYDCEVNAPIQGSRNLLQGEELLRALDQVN

On to `CCCCCCOC(=O)c1ccccc1`, for which the outcome in [1], in experiment [2], in experiment [3], in [4], in experiment [5] and in experiment [6] was inactive. In addition, the compound was called inactive in [7], in experiment [8], in experiment [9], in experiment [10], in experiment [11] and in [12]. For the same compound, the compound was called inactive in [13], in experiment [14], in [15], in experiment [16], in experiment [17] and in experiment [18]. Further, the result in [19] and in [20] was inactive.

Regarding `O=S(=O)(O)C(F)(F)C(F)(F)C(F)(F)C(F)(F)C(F)(F)C(F)(F)C(F)(F)F`, the result in [1], in experiment [2], in [3], in experiment [4], in [5] and in experiment [7] was inactive. Also, the compound was called inactive in [8], in [9], in experiment [10], in experiment [11], in [12] and in [14]. Besides, the result in experiment [15], in experiment [17], in experiment [19] and in experiment [20] was inactive. For the same compound, the concentration at half-maximal activity (AC50) (as a rule, the concentration giving half of the maximal activity seen) in experiment [5] is 149 µM (active); in experiment [8] it was 157 µM (active); in [13], 20.3 µM (active) and 19.7 µM (active); in [14] it was 61.2 µM (active); in experiment [19], 163 µM (active); in experiment [20] it was 159 µM (active).

For `O=C(O)C(F)(F)C(F)(F)C(F)(F)C(F)(F)C(F)(F)C(F)(F)C(F)(F)C(F)(F)C(F)(F)C(F)F`, the call in experiment [1], in experiment [2], in [3], in experiment [5], in experiment [6] and in experiment [7] was inactive. Besides, the result in [8], in experiment [9], in experiment [11], in experiment [12], in [15] and in [16] was inactive. Besides, the compound was called inactive in experiment [17], in [18], in experiment [19] and in [20]. Besides, the half-maximal activity concentration (AC50) in experiment [4] was 27.1 µM (active); in experiment [10], 25.3 µM (active); in experiment [13], 18.8 µM (active); in experiment [14], 9.33 µM (active).
